Experiments:
Assay in all cases: log2 ratio of Biotin-Ahx-Ub-VS probe labelling (fragment/DMSO); higher = less target engagement (more negative = stronger competition), active = hit call of the paper (q ≤ 0.05, log2 ratio ≤ -1)
Conditions in all cases: compound concentration: 200 uM; treatment time: 3 h
USP42 = target: T1, USP42 (UniProt Q9H9J4)
T1 sequence (whole entry): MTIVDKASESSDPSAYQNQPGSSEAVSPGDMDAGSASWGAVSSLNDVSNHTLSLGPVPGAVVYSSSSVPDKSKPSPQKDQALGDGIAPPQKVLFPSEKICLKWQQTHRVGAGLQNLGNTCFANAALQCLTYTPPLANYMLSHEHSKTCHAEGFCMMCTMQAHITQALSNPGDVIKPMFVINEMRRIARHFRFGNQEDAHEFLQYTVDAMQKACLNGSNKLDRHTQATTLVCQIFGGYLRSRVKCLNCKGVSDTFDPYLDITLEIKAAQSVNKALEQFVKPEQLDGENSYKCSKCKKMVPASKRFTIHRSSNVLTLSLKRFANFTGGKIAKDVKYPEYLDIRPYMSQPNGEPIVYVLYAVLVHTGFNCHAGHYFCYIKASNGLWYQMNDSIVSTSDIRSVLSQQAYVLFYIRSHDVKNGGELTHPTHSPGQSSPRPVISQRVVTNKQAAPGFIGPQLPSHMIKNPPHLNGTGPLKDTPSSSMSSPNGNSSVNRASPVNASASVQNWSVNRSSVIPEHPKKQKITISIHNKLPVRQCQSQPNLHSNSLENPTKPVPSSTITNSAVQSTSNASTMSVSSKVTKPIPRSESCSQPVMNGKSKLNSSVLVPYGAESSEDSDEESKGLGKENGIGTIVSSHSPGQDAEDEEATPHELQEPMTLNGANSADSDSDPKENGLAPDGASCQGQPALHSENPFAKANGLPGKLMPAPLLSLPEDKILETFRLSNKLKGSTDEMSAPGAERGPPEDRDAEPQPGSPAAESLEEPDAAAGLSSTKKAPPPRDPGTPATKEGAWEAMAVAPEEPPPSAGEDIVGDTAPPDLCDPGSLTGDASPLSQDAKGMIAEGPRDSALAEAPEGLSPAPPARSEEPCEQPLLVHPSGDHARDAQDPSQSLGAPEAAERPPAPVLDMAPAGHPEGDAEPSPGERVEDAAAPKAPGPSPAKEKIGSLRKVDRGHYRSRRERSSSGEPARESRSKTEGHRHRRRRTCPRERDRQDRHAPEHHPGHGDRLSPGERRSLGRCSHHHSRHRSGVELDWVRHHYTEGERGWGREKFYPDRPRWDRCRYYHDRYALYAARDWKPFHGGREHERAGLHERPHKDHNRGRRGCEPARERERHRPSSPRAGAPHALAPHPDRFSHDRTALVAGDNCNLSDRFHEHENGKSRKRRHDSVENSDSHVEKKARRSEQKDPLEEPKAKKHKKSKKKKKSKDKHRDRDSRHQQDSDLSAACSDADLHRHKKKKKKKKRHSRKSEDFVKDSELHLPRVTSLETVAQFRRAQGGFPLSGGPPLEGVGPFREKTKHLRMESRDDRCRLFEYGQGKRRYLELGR
Method in brief: (§1)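 Average log2 ratios of fragment over vehicle were obtained by unpaired t-test from global-median-normalised Spectronaut label-free quantities. Proteins with ≥2 unique peptides were included. HEK293T lysate (495 µg per sample) was treated in triplicate with fragment at 200 µM or vehicle for 3 h, then with Biotin-Ahx-Ub-VS at 0.5 µM final for 1 h, and labelled DUBs were NeutrAvidin-enriched and run by diaPASEF LC-MS/MS.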

USP46 = USP46 (UniProt P62068)
Method in brief: as §1

USP47 = target: T2, USP47 (UniProt Q96K76)
T2 sequence (whole entry): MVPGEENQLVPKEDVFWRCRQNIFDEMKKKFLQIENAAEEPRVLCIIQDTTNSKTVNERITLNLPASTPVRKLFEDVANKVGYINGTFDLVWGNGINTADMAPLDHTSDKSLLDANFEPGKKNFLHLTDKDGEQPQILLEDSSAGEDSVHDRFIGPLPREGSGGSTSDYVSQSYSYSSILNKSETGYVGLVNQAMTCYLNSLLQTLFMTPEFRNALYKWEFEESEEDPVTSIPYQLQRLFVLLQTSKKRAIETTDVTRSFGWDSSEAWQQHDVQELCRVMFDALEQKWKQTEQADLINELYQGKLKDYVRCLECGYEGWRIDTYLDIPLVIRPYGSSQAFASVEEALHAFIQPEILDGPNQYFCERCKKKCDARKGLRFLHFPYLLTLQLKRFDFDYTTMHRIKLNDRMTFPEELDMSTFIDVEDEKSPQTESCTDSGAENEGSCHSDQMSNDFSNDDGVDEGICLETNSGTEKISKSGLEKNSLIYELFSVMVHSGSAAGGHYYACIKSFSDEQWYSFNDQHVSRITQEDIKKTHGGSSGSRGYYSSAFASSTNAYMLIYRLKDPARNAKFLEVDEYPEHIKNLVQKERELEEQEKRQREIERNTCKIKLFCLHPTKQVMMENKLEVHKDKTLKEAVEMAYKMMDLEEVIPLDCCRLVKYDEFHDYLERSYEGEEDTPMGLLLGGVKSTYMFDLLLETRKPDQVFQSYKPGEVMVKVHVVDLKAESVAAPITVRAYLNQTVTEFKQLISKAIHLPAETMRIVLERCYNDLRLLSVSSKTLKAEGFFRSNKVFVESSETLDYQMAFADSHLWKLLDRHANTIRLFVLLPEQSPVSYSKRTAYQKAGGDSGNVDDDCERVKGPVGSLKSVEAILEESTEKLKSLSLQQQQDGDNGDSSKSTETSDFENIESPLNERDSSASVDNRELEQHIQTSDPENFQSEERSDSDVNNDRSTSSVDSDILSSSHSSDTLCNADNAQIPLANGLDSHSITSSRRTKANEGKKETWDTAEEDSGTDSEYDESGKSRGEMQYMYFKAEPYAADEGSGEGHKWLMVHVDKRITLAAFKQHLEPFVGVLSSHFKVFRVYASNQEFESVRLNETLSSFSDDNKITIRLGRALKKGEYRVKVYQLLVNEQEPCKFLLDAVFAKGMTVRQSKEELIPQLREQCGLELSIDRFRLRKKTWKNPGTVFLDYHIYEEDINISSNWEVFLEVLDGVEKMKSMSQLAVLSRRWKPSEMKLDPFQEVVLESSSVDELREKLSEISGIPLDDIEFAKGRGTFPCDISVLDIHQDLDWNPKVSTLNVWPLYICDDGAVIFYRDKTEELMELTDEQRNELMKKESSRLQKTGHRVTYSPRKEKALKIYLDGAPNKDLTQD
Method in brief: as §1

USP48 = target: T3, USP48 (UniProt Q86UV5)
T3 sequence (whole entry): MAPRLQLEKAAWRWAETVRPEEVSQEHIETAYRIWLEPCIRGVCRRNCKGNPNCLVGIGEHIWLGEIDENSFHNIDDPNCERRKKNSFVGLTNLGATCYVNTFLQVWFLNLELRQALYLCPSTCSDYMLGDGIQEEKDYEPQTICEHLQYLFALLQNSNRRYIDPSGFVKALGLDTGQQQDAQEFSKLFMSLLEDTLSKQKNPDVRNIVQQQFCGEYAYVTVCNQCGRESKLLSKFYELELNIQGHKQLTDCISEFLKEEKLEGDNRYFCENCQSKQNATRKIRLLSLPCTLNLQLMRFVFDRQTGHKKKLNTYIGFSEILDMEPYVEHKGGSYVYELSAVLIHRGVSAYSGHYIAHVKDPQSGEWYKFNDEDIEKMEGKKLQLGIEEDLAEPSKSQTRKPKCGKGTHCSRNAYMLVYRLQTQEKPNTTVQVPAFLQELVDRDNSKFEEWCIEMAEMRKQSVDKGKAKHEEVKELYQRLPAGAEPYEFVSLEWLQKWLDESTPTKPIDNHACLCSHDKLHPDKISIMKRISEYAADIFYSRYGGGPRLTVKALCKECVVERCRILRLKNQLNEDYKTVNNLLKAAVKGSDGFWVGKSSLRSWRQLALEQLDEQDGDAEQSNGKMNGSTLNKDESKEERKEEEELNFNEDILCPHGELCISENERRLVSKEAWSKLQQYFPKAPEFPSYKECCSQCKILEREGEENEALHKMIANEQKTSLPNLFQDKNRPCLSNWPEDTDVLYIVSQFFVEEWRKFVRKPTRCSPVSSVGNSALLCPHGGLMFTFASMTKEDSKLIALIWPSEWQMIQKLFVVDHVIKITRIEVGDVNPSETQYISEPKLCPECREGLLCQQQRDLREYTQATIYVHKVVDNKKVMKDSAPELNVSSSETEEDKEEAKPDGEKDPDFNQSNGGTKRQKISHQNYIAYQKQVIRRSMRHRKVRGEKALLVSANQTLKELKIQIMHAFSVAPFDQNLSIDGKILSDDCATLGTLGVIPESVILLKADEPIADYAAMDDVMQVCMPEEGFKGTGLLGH
Method in brief: as §1

USP5 = target: T4, USP5 (UniProt P45974)
T4 sequence (whole entry): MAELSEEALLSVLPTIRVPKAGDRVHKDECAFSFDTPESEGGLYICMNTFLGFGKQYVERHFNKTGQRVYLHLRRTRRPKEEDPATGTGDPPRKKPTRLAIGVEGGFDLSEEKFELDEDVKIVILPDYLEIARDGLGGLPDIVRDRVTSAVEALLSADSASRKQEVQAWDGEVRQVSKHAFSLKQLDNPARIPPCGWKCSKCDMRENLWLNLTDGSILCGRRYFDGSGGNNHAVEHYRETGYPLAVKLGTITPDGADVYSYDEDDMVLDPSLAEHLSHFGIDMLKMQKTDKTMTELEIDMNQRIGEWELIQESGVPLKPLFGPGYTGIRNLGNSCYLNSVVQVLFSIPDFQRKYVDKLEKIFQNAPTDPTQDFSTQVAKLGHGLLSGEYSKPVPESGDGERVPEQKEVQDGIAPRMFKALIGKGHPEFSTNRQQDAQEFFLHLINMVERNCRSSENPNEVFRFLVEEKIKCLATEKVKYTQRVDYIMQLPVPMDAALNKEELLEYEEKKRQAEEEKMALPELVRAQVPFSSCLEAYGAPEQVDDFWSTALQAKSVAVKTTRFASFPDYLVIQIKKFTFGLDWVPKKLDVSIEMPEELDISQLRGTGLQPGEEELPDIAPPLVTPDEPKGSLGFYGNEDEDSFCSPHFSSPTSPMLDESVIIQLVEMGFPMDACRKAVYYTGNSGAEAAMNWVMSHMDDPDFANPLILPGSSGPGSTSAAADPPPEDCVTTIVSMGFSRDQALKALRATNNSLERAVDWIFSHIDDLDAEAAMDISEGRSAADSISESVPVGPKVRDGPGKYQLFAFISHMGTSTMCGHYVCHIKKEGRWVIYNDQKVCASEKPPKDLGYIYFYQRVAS
Method in brief: as §1

USP54 = USP54 (UniProt Q70EL1)
Method in brief: as §1

USP7 = USP7 (UniProt Q93009)
Method in brief: as §1

USP8 = target: T5, USP8 (UniProt P40818)
T5 sequence (whole entry): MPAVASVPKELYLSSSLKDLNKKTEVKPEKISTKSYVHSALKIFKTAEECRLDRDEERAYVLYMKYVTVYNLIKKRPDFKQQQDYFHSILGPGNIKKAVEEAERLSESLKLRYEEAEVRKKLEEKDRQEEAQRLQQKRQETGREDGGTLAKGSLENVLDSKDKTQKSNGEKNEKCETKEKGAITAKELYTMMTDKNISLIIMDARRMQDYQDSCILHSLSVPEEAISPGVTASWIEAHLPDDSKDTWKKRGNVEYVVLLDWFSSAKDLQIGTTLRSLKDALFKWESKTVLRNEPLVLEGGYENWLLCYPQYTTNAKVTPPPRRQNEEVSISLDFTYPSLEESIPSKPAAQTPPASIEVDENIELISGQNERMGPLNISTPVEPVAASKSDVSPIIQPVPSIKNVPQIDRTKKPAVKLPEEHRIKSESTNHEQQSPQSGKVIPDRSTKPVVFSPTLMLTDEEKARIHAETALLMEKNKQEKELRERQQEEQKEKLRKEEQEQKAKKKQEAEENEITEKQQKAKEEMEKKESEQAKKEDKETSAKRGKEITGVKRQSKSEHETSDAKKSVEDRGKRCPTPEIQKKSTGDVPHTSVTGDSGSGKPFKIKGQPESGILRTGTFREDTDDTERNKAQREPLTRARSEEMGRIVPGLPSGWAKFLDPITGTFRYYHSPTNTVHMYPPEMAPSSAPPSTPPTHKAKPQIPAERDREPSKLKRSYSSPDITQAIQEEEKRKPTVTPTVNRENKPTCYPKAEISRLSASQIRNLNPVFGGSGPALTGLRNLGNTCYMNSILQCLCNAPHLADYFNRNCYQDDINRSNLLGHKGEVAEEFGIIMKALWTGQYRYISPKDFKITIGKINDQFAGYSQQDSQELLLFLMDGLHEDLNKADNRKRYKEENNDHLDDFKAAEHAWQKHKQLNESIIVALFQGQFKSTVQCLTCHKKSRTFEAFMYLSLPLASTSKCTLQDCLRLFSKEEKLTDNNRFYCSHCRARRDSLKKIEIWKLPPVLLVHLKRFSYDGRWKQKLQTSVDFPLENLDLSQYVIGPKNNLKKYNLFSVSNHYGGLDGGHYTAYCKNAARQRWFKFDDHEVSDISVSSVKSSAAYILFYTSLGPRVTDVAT
Method in brief: as §1

USP9X = USP9X (UniProt Q93008)
Method in brief: as §1

UniProt O00487 = target: UniProt O00487
Method in brief: as §1

Measured: log2 ratio of Biotin-Ahx-Ub-VS probe labelling

USP7, sequence (Q93009 whole entry, looked up): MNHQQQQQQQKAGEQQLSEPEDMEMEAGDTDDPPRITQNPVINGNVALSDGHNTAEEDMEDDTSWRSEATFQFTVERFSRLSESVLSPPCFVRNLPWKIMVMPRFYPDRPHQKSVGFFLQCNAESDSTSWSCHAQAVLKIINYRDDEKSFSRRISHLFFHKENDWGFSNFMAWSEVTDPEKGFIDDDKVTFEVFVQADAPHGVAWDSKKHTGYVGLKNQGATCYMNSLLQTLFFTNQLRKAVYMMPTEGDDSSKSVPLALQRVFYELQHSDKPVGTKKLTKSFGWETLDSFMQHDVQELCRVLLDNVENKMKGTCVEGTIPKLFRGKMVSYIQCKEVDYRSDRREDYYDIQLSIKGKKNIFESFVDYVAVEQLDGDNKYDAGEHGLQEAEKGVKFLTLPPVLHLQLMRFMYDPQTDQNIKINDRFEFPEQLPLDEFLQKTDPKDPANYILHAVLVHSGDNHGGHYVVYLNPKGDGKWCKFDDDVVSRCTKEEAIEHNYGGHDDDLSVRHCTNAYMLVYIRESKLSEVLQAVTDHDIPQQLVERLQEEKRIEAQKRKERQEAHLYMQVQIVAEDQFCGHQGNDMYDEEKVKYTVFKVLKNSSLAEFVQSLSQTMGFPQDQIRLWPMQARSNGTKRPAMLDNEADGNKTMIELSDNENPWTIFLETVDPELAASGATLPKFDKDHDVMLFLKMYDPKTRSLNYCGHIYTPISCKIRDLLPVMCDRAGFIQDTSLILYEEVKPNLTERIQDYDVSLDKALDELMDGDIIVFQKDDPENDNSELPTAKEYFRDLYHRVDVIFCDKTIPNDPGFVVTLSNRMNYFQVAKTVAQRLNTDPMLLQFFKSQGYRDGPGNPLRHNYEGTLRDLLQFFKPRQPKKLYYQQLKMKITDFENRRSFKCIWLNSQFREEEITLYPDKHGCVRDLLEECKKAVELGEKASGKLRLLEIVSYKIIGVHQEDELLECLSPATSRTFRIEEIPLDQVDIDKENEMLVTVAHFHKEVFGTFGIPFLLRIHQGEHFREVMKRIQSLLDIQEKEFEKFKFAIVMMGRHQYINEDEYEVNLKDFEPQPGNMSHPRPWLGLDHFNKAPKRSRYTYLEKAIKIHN
USP46, sequence (P62068 whole entry): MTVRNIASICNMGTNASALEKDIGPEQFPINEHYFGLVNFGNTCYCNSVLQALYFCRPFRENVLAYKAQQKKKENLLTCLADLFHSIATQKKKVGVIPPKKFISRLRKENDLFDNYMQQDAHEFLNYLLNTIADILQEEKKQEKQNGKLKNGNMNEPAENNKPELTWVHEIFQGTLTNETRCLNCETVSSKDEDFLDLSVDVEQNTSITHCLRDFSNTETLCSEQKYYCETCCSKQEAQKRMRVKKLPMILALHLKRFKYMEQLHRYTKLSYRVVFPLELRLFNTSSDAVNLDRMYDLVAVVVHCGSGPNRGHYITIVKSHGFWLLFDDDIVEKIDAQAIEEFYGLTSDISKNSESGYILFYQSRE
USP54, sequence (Q70EL1 whole entry): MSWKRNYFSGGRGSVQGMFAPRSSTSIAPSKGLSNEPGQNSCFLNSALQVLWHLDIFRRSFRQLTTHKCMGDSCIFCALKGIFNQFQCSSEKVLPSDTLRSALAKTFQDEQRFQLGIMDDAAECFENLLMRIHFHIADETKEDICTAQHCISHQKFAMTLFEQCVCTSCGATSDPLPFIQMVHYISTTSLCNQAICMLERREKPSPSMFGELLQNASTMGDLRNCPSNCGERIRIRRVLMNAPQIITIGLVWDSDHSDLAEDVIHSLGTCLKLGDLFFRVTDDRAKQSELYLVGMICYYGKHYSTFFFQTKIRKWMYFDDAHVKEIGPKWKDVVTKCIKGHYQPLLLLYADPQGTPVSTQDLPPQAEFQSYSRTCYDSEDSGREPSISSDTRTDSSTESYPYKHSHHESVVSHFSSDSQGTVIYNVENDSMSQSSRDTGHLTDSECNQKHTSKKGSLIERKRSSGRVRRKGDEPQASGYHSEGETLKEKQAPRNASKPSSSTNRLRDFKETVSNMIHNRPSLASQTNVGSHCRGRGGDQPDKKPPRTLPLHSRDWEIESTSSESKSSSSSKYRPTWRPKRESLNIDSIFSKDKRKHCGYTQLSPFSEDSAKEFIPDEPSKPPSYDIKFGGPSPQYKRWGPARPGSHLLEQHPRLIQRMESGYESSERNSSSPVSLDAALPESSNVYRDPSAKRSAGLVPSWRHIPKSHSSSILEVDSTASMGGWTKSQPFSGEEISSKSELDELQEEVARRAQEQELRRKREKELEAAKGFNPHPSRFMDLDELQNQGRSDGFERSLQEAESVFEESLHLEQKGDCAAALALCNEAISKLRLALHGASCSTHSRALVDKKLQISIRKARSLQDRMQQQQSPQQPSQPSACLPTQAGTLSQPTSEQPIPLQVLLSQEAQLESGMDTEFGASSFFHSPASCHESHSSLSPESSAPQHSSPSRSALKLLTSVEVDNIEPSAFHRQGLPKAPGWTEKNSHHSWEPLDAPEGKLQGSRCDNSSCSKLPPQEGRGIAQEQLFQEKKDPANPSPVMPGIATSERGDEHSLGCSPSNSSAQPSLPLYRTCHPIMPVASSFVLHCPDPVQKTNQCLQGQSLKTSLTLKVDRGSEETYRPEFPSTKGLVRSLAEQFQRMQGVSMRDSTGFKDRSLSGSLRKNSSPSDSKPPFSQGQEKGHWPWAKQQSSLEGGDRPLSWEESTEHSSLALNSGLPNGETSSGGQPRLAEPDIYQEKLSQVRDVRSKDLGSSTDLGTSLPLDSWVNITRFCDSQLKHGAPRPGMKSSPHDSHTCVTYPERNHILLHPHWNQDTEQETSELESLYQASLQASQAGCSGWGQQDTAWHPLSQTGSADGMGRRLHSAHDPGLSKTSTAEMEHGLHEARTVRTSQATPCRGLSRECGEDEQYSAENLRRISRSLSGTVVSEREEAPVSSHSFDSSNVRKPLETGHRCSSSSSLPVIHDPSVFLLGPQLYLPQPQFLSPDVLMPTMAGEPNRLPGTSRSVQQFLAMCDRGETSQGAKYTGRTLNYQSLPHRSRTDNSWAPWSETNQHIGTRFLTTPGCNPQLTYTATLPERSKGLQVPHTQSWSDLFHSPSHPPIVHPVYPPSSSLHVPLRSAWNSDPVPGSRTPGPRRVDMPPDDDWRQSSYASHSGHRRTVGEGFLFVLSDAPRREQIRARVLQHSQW
UniProt O00487, sequence (O00487 whole entry): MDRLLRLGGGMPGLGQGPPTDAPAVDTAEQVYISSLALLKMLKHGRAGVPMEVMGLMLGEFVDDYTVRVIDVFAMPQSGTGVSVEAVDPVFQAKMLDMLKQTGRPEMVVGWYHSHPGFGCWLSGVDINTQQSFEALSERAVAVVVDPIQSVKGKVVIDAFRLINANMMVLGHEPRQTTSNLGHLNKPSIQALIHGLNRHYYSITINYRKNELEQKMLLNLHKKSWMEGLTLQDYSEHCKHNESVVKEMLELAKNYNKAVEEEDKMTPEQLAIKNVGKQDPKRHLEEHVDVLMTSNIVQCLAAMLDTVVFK

O=C(CCl)NC1CCN(C(=O)C2CCCCC2)CC1
inactive: USP42 0.471 | USP46 0.262 | USP47 0.301 | USP48 0.136 | USP5 -0.157 | USP54 0.282 | USP7 -0.045 | USP8 0.139 | USP9X 0.243 | UniProt O00487 0.0749
